This note sets out measurements from PubChem BioAssay.

Records with an inconclusive call do not appear. Calls of active or inactive are those of the source. Unless noted, the limit is not given here; nearly all actives have AC50 up to about 26 µM.

The term AC50 denotes the concentration at which the activity in the assay is half-maximal. What is called IC50 is the point on the concentration scale where inhibition reaches its midpoint.

Assay [1] is described as follows: growth inhibition of DIPG glioma cells, dose response, cell-based, SU-DIPG-XVII, MIPE5.0, CellTiter-Glo, qHTS (AID 1347060).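 As to AC50: cells exposed to compound for 48 hours before viability readout.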 The conditions noted are these: SU-DIPG-XVII viability, CellTiter-Glo ATP luminescence. In general terms: Cellular ATP, detected with luciferase, serves as a proxy for viable cell number.
The nature of assay [2]: growth inhibition of DIPG glioma cells, dose response, cell-based, JHH-DIPG-1, MIPE4.0, CellTiter-Glo, qHTS (AID 1347062; cut-off not given, nearly all actives have AC50 up to about 27 µM;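 as to AC50: cells exposed to compound for two days before readout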). The conditions noted are these: JHH-DIPG-1 viability, CellTiter-Glo ATP luminescence.
The nature of assay [3]: growth inhibition of DIPG glioma cells, dose response, cell-based, SU-DIPG-IV, MIPE4.0, CellTiter-Glo, qHTS (AID 1347063; cut-off not given, nearly all actives have AC50 up to about 30 µM;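 also: compound exposure lasted 48 hours before the viability readout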). The conditions noted are these: SU-DIPG-IV viability, CellTiter-Glo ATP luminescence.
Assay [4] can be described thus: growth inhibition of DIPG glioma cells, dose response, cell-based, SU-DIPG-XIII, MIPE5.0, CellTiter-Glo, qHTS (AID 1347064; cut-off not given, nearly all actives have AC50 up to about 23 µM;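 as to AC50: cells exposed to compound for 48 hours before the viability read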). The conditions noted are these: SU-DIPG-XIII viability, CellTiter-Glo ATP luminescence.
Assay [5] in a line: viability loss in pontine glioma line – cell-based, SU-DIPG-XXV, MIPE5.0, CellTiter-Glo, qHTS, dose response (AID 1347065).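 Also: cells exposed to compound for 48 hours before ATP readout.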 The note with it: CellTiter-Glo ATP luminescence.
Assay [6] is described as follows: SU-DIPG-VI glioma cell viability, MIPE4.0 library, CellTiter-Glo luminescence, qHTS (AID 1347066; cut-off not given, nearly all actives have AC50 up to about 30 µM;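 also: cells exposed to compound for 48 hours before readout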). The note with it: CellTiter-Glo ATP luminescence.
Assay [7] can be described thus: JHH-DIPG-1 glioma cell viability, MIPE5.0 library, CellTiter-Glo luminescence, qHTS (AID 1347067).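 Also: cells exposed to compound for 48 hours before readout.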 The note with it: JHH-DIPG-1 glioma viability, CellTiter-Glo ATP luminescence.
A short description of assay [8]: SU-DIPG-XXV glioma cell viability, MIPE5.0 library, qHTS (AID 1347068; cut-off not given, nearly all actives have IC50 up to about 30 µM;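 as to IC50: cells exposed to compound for 48 hours before viability readout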). In general terms: Quantitative high-throughput screening tests each substance at several concentrations.
The nature of assay [9]: sensitizers of A549 cells to miR-34 induction, primary screen, imaging, A549 dox-inducible miR-34, nuclei and caspase counts (AID 1347080;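 active = compounds whose cell count with miR-34 switched on is under 0.7 times the count with it off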). The note with it: A549 miR-34 inducible, Hoechst nuclei count, 48 h.
A short description of assay [10]: survival rescue of mitochondrial mutant cells in low glucose, primary screen, MELAS cybrids, Rieske KO mouse fibroblasts, CellTiter-Glo (AID 1508586;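 active = mean z-score across replicates of 1.96 or higher in either the MELAS or the Rieske mutant cell line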;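 also: z relative to plate mean and SD of compound and empty wells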).
The nature of assay [11]: growth inhibition of DIPG glioma cells, dose response, cell-based, SU-DIPG-XIII, MIPE4.0, CellTiter-Glo, qHTS (AID 1347061; cut-off not given, nearly all actives have AC50 up to about 37 µM;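 also: cells exposed to compound for 48 hours before readout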). The note with it: SU-DIPG-XIII viability, CellTiter-Glo ATP luminescence.
Setting [12] is: stronger effect = lower value, cell number ratio, induced over uninduced.
The mark [13] stands for this setting: measured here: relative caspase fold change +Dox/-Dox.
Setting [14] is: measured here: total cells with miR-34 induction, stronger effect = lower value.
Setting [15] is: measured here: total cells without miR-34 induction.
Setting [16] is: MELAS cybrid survival, CellTiter-Glo 48 h, stronger effect = higher value.
The mark [17] stands for this setting: Rieske KO mouse fibroblast survival, CellTiter-Glo 72 h.

With `Cc1cnc(Nc2cccc(CN3CCOCC3)c2)nc1Nc1cccc(S(=O)(=O)NC(C)(C)C)c1`, the concentration at half-maximal activity (AC50) in [1] is 0.332 µM (active); in assay [2], 7.43 µM (active); in [3], 5.26 µM (active); in assay [4] it was 2.95 µM (active); in assay [5], 1.18 µM (active); in assay [6] it was 14.8 µM (active). In addition, in assay [7], the concentration at half-maximal activity (AC50) was 2.35 µM (active).

As to `Cc1cc(CN2CCN(c3c(Br)cnc4nc(-c5ccc(N6CCN(C)CC6)cc5)[nH]c34)CC2)no1`, the AC50 in assay [1] was 1.66 µM (active); in assay [2], 7.43 µM (active); in assay [3] it was 5.26 µM (active); in [4], 3.32 µM (active); in assay [5] it was 1.05 µM (active); in assay [6], 14.8 µM (active). Also, the concentration at half-maximal activity (AC50) in assay [7] is 2.63 µM (active). Besides, the IC50 in assay [8] is 8.33 µM (active). For the same compound, the fold change in assay [9] (setting [12]) was 1.05 (inactive); in assay [9] (setting [13]) it was 0.921. The cell count came out at 3400 in assay [9] (setting [14]) and 3250 in assay [9] (setting [15]). The z-score in assay [10] (setting [16]) was -0.545 (inactive); in assay [10] (setting [17]) it was -0.677.

For `CC1=C(C(=O)Nc2cc3cn[nH]c3cc2F)C(c2ccc(Cl)cc2F)N=C(c2ccnc(Cl)c2)N1` (stereo not given), the AC50 was 13.2 µM (active) in [1], 5.9 µM (active) in assay [5] and 16.6 µM (active) in assay [7]. Moreover, in assay [11], the result was inactive.

Consider `CNC(=O)c1ccc(N2C(=S)N(c3cnc(C#N)c(C(F)(F)F)c3)C(=O)C23CCC3)cc1F`, for which the outcome in [1], in [4], in assay [5], in assay [7] and in assay [8] was inactive. Moreover, the AC50 in assay [2] is 0.935 µM (active); in assay [3], 1.32 µM (active); in [6] it was 18.7 µM (active). Besides, the fold change was 0.909 (inactive) in [9] (setting [12]) and 0.701 in [9] (setting [13]). The cell count worked out at 9240 in assay [9] (setting [14]) and 10200 in assay [9] (setting [15]). Besides, the z-score is -0.228 (inactive) in [10] (setting [16]) and 0.855 in [10] (setting [17]).

Turning to `COc1cc(NC(=O)c2ccc(-c3ccc(Cl)cc3)o2)cc(OC)c1`, the compound was classed as inactive in [1], in assay [4], in assay [5], in assay [6], in [7] and in assay [8]. In addition, the AC50 is 0.935 µM (active) in [2] and 6.62 µM (active) in assay [3]. The values for the fold change in [9] (setting [12]) and in assay [9] (setting [13]) were 0.861 (inactive) and 0.756, respectively. Moreover, the cell count in assay [9] (setting [14]) is 9550; in assay [9] (setting [15]), 11100. The z-score in [10] (setting [16]) is -0.392 (inactive); in assay [10] (setting [17]) it was 0.568.

On to `C=C[C@H]1CN2CCC1C[C@@H]2C(O)c1ccnc2ccc(OC)cc12` (stereo not given in full), for which the call in assay [1], in assay [2], in assay [3], in [4], in [5] and in assay [6] was inactive. For the same compound, the call in assay [7] and in assay [8] was inactive. Further, the fold change was 0.966 (inactive) in [9] (setting [12]) and 0.977 in assay [9] (setting [13]). Further, the cell count was 5680 in assay [9] (setting [14]) and 5880 in [9] (setting [15]).

For the compound `O=C(c1ccc(F)cc1)N1CCC[C@H](c2nc(-c3ccc(F)cc3)no2)C1`, the outcome in assay [1], in [2], in assay [3], in assay [4], in assay [5] and in [6] was inactive. Besides, the result in assay [7] and in assay [8] was inactive.

`CC(/C=C1\SC(=S)N(CC(=O)O)C1=O)=C\c1ccccc1`: the compound was classed as inactive in [1], in assay [2], in assay [3], in assay [4], in assay [5] and in assay [6]. Besides, the compound was called inactive in assay [7].
